Test results as given in PubChem BioAssay AID1628 (Sanford-Burnham Center for Chemical Genomics, 2009).
Among all 190,000 compounds or so, about 930 (0.49%) were called active. Some of the results follow. Measured potencies and affinities stand elsewhere. A number with no mark means an inactive call.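 How the source made its calls: active means z-score of insulin promoter reporter brightness in nuclei below -3 at 5 µM, with at least 500 cells counted; inconclusive means wells with under 500 cells, flagged as toxic or sparse; inactive means the rest.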

Assay: insulin promoter down-regulators in MIN6 cells, imaging, high-content screening, mouse beta cells (AID 1628)
Conditions: MIN6 insulin promoter GFP reporter, at 5 µM, hits give low values

Row | Compound | z-score
1 | Cc1ccccc1N=Nc1c(C)[nH]n(C(N)=S)c1=O | -9.54 (active)
2 | CCOC(=O)c1sc2cc([N+](=O)[O-])cc(SCC(C)C)c2c1N | 13.9
3 | C/C(=N\Nc1ccc([N+](=O)[O-])cc1)c1cc2ccccc2o1 | 5.52
4 | O=C(Cn1cnc2c(cnn2-c2ccc(F)cc2)c1=O)N1CCCc2ccccc21 | 1.13
5 | CCCCNC(=O)/C(C#N)=c1\s/c(=C\c2ccccc2OC(F)F)c(=O)n1CCCOC | 4.53
6 | CCN(CC)S(=O)(=O)c1cccc(S(=O)(=O)c2cccc(S(=O)(=O)N(CC)CC)c2)c1 | -4.75 (active)
7 | N#Cc1nc(N2CCOCC2)nc(N2CCOCC2)n1 | 3.26
8 | CCOC(=O)c1nn(-c2ccc(Cl)cc2Cl)c(=N)c(C#N)c1C | 10.8
9 | COc1ccc(OC)c(/C(O)=C/C(=O)C(=O)Nc2cc(C)cc(C)c2)c1 | -5.01 (active)
10 | CC(=O)Oc1ccc(OC(C)=O)c(SCCCCCCl)c1 | -3.45 (active)
11 | C/C(=N/Nc1nc(-c2ccccc2)cc(-c2ccccc2)n1)c1ccc(N)cc1 | -3.67 (active)
12 | CCCOc1ccc(Cn2cnc3ccccc32)cc1 | -5.58 (active)
13 | COc1ccc(CNC(=O)CN2CCC(C(=O)c3ccc(OC)cc3)CC2)cc1 | 1.22
14 | COc1cc2c(cc1NC(=O)CN1CCN(S(=O)(=O)c3ccccc3F)CC1)oc1ccccc12 | 3.63
15 | CC(C)Oc1ccccc1C1CC(=O)Nc2cc3c(cc21)OCCO3 (stereo unspecified) | -4.18 (active)
16 | COc1ccc(C(NC(C)=O)c2ccc3cccnc3c2O)c(OC)c1 (stereo unspecified) | -5.39 (active)
17 | Cc1ccc(/C=N/NC(=O)NC2CCCCC2)o1 | -4.13 (active)
18 | CCN(CC)CCCNc1nc2cc(OC)c(OC)cc2c2nc(-c3cccnc3)nn12 | -3.38 (active)
19 | CCN(CC)c1ccc2cc(-c3nc4ccccc4[nH]3)c(=O)oc2c1 | 17.2

Row | Compound | z-score
20 | COc1ccc(-c2csc(NC(=O)c3ccccc3NS(=O)(=O)c3ccc(F)c(F)c3)n2)cc1 | -4.95 (active)
21 | COc1ccccc1NC(=O)C1=C(C)NC(SCC(=O)c2ccc(C)cc2)=C(C#N)C1c1ccco1 (stereo unspecified) | 3.29
22 | CC(=O)Nc1sc2c(c1CN1CCN(c3ccccn3)CC1)CCCC2 | -1.66
23 | COc1cc(N2CCCC2)c(OC)cc1/C=C(/C#N)c1cccc(Br)c1 | 15.4
24 | Cc1ccn2c(NC3CCCCC3)c(C)nc2c1 | 3.89
25 | CC1(C)Cc2c(c(-c3ccccc3)[nH]c(=O)c2C#N)CO1 | 3.41
26 | N#C/C(=C/c1ccc(N2CCCCCC2)o1)c1cccc(F)c1 | 15.9
27 | COc1cccc(NC(=O)Cn2c(SCC(=O)N3CCOCC3)nc3ccccc32)c1 | -4.09 (active)
28 | CN(C)c1ccc(/C=C/C(=O)c2c(O)c3ccccc3oc2=O)cc1 | 8.78
29 | CCCS(=O)(=O)N1CCC(C(=O)N2CCOCC2)CC1 | 4.02
30 | Brc1ccc2oc3c(N4CCOCC4)ncnc3c2c1 | -0.34
31 | CC(C)(C)C1CCc2c(sc(N)c2C(N)=O)C1 (stereo unspecified) | -5.29 (active)
32 | COc1cccc(/C=N/NC(=O)c2c(C)nc3ccc(Br)cn23)c1O | -4.47 (active)
33 | CCCOC(=O)c1ccc(NC(=O)c2cc(OC)c(OC)c(OC)c2Br)cc1 | -3.3 (active)
34 | Cc1ccc(C(=O)NCCCn2ccnc2)cc1[N+](=O)[O-] | 5.54
35 | O=C(O)CCC(=O)N1CC=C(c2ccccc2)CC1 | -3.14 (active)
36 | COC(=O)c1ccc(N2CCN(S(=O)(=O)c3ccc4ccccc4c3)CC2)c([N+](=O)[O-])c1 | -4.04 (active)
37 | COC(=O)c1sc(NC(=O)c2ccco2)nc1C | 1.53
38 | Cc1nn(C)c(C)c1CNC(=O)c1nn2c(c1Cl)NC(c1cccs1)CC2C(F)(F)F (stereo unspecified) | -4.07 (active)

Row | Compound | z-score
39 | COC(=O)N/N=C\c1cc2c(cc1Br)OCO2 | 0.97
40 | CCOC(=O)c1nnn(-c2nonc2N)c1-c1ccc(OCC)cc1 | 3.82
41 | CCOc1cc2[nH]c(=O)n(CCC(=O)NCCc3ccc(OC)c(OC)c3)c(=O)c2cc1OCC | 1.44
42 | O=C(Nc1ccc(F)cc1)Nc1cc(OCC(F)(F)F)cc(OCC(F)(F)F)c1 | -3.21 (active)
43 | O=C(NC(Nc1nc2ccc([N+](=O)[O-])cc2s1)(C(F)(F)F)C(F)(F)F)c1cccnc1 | -3.96 (active)
44 | CC1CC(=O)C2=C(C1)OC(N)=C(C#N)C2c1coc2ccccc2c1=O (stereo unspecified) | 3.02
45 | C/C(=N\NC(=O)c1cc(-c2cccs2)nc2ccccc12)c1ccccn1 | -6.25 (active)
46 | CC(C)=CCc1c2c(c3occ(-c4ccc(O)cc4)c(=O)c3c1O)C=CC(C)(C)O2 | -0.49
47 | COc1ccc(/C=C2\CC/C(=C\c3ccc(OC)cc3OC)C2=O)c(OC)c1 | 5.49
48 | COc1ccc(-c2ccc(-c3nnc(Cc4ccc(OC)c(OC)c4)o3)cc2)cc1 | -4.88 (active)
49 | COCc1c(C(=O)OCC(=O)c2c(N)n(CC(C)C)c(=O)n(C)c2=O)oc2ccccc12 | -4.37 (active)
50 | Cc1ccc(NC2=NCC(=O)N2C2CCCC2)c(C)c1 | 0.57
51 | CCC(c1nnnn1CCc1ccccc1)N(Cc1ccco1)Cc1cc2cc(C)cc(C)c2[nH]c1=O (stereo unspecified) | -3.35 (active)
52 | CCCCN1C(=O)/C(=C/C=C2\SCCN2C)SC1=S | 13.8
53 | CCOc1ccc(NC(=O)N2CCCC2C(=O)NCC2CCCO2)cc1 (stereo unspecified) | -3.14 (active)
54 | CCOc1ccc2nc(NCCCNS(=O)(=O)c3ccc(C)cc3)c(C#N)cc2c1 | 1.84
55 | N/C(=N\OC(=O)C1CCCCC1)c1cccc([N+](=O)[O-])c1 | 3.01
56 | O=C(CSc1nc(Cc2ccccc2)nc2ccccc12)Nc1nc2c(s1)CCCC2 | -3.54 (active)
